According to PubChem BioAssay:
Values joined by “and” are separate entries in the source; they are usually repeats but may differ in a detail not shown here. Equal values may be shown once. Active and inactive are the calls of the source.

Tests used:
[1] = tested on: PRMT1 (protein arginine N-methyltransferase 1); assay: small molecules binding arginine methyltransferase PRMT1 – biochemical, small-molecule microarray, 635 nm fluorescence, primary screen (AID 1088); conditions: higher = more signal;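 further: binding of Prmt1 protein to compounds spotted on small-molecule microarray slides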
[2] = growth effects on S. cerevisiae YJM789 – YJM789 clinical isolate, OD600, 24 h, basal, primary screen (AID 1089); conditions: higher = more signal, called active from +8 up or from −8 down;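 further: growth of clinical yeast isolate S. cerevisiae YJM 789 seeded 1000 cells per well; test concentration not given here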
[3] = S. pombe growth modifiers, basal conditions – strain 972, OD600, 24 h, no modulator, primary screen (AID 1090);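 further: basal condition with compound alone and no growth modifier present; test concentration not given here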; conditions: S. pombe 972 growth, higher = more signal, called active from +8 up or from −8 down
[4] = budding yeast growth modifiers under rapamycin – strain BY4716, OD600, 96 h, primary screen (AID 1091); further: test concentration not given here; conditions: S. cerevisiae BY4716 + rapamycin, higher = more signal, called active from +8 up or from −8 down
[5] = target: Torsin-1A-interacting protein 2 (Homo sapiens) (UniProt Q8NFQ8); assay: small molecules binding lysate-expressed LULL1 – cell lysate, human LULL1 lysate, 635/667 nm fluorescence, primary screen (AID 1092); conditions: small-molecule microarray, hLULL1 lysate binding, 635 nm fluorescence; higher = more signal;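 further: probe is lysate of COS7 cells overexpressing human LULL1; score merges per-feature 667 nm fluorescence with signal-to-noise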
[6] = optical density change of DRC41 E. coli – strain DRC41, OD650, 24 h, E. coli filamentation project, primary screen (AID 1093);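 further: MC1000 strain lacking acrAB efflux and sulA so SOS filamentation is blocked; test concentration not given here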; conditions: E. coli DRC41 growth, higher = more signal, called active from +8 up or from −8 down
[7] = probe aLefty2 binding to arrayed compounds – biochemical, biotinylated probe, 635/667 nm fluorescence, primary screen (AID 1094); conditions: small-molecule microarray, higher = more signal;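 further: score merges spot fluorescence near 667 nm with spot signal-to-noise ratio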
[8] = tested on: Noggin (protein binding on small-molecule microarray); assay: small molecules binding Noggin protein – biochemical, 635/667 nm fluorescence, primary screen (AID 1095); conditions: 635 nm fluorescence, higher = more signal;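 further: score merges 667 nm feature fluorescence with signal to noise over triplicate slides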
[9] = target: Neurogenic locus notch homolog protein 3 (Homo sapiens) (UniProt Q9UM47); assay: small molecules binding NOTCH3 protein – biochemical, 635/667 nm fluorescence, primary screen (AID 1096); conditions: small-molecule microarray, 635 nm fluorescence, higher = more signal
[10] = probe aEGFR binding to arrayed compounds – biochemical, biotinylated probe, 635/667 nm fluorescence, primary screen (AID 1097); conditions: small-molecule microarray, higher = more signal;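 further: probe is a biotinylated anti-EGFR antibody binding compounds printed on slides; score combines fluorescence near 667 nm and signal to noise of each spot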
[11] = tested on: Plasmodium falciparum Sir2 (PF13_0152, Sir2A); assay: Plasmodium falciparum Sir2A binding compounds – biochemical, small-molecule microarray, 635 nm fluorescence, primary screen (AID 1098); conditions: fluorescence 635 nm, higher = more signal;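 further: score merges spot fluorescence intensity with its signal-to-noise ratio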
[12] = probe aDKK1 binding to arrayed compounds – biochemical, biotinylated probe, 635/667 nm fluorescence, primary screen (AID 1099); conditions: small-molecule microarray, higher = more signal;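 further: score merges 667nm spot fluorescence with signal to noise across triplicate slides; reference of the scale not given here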
[13] = probe aCHRDL2 binding to arrayed compounds – biochemical, biotinylated probe, 635/667 nm fluorescence, primary screen (AID 1100); conditions: small-molecule microarray, higher = more signal
[14] = change in splice reporter luminescence, either direction, cell-based, HEK293, spliceosome inhibition project, primary screen (AID 1101); conditions: HEK293 splicing luciferase reporter, 24 h, higher = more signal, called active from +8 up or from −8 down;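 further: HEK293 cells carrying a splicing-competent luciferase reporter gene; test concentration not given here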
[15] = target: Fibroblast growth factor 10 (Homo sapiens) (UniProt O15520); assay: compounds binding fibroblast growth factor 10 – biochemical, small-molecule microarray, 635 nm fluorescence, primary screen (AID 1102); conditions: FGF10 binding, fluorescence 635 nm, higher = more signal
[16] = tested on: glycogen synthase kinase-3 (GSK3A per assay name; protocol says GSK3B); assay: compounds binding glycogen synthase kinase-3 – biochemical, small-molecule microarray, 635 nm fluorescence, GSK3A, primary screen (AID 1103); conditions: fluorescence 635 nm, higher = more signal; further: the record names both GSK3A and GSK3B
[17] = target: Epidermal growth factor receptor (Homo sapiens) (UniProt P00533); assay: compounds binding epidermal growth factor receptor – biochemical, small-molecule microarray, 635 nm fluorescence, primary screen (AID 1104); conditions: EGFR binding, higher = more signal;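 further: score merges 667 nm emission intensity with spot signal to noise over triplicate slides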
[18] = target: Follistatin-related protein 3 (Homo sapiens) (UniProt O95633); assay: compounds binding follistatin-related protein 3 – biochemical, small-molecule microarray, 635 nm fluorescence, primary screen (AID 1105); conditions: FSTL3 binding, higher = more signal;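 further: score merges emission near 667 nm and signal to noise per printed spot across three slides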
[19] = target: Dickkopf-related protein 1 (Homo sapiens) (UniProt O94907); assay: small molecules binding DKK1 protein – biochemical, small-molecule microarray, 635 nm fluorescence scan, primary screen (AID 1106); conditions: higher = more signal;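 further: score merges emission near 667 nm with signal to noise over three replicate slides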
[20] = tested on: Inhibin beta A chain (activin A); assay: small molecules binding activin A – biochemical, small-molecule microarray, 635 nm fluorescence scan, primary screen (AID 1107); conditions: INHBA, higher = more signal;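 further: mouse activin A protein probed at 4.33 µg/mL on printed slides; score merges bound-protein fluorescence near 667 nm with spot signal-to-noise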

Chain of Follistatin-related protein 3 (Homo sapiens) (O95633 whole entry, looked up): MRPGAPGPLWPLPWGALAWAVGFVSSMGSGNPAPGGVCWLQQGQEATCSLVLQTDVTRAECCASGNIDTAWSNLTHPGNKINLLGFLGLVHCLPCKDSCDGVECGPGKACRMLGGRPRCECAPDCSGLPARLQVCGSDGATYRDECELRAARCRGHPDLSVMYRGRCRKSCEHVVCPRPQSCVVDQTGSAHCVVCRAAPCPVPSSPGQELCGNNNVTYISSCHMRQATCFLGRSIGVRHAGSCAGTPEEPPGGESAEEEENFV
Chain of Epidermal growth factor receptor (Homo sapiens) (P00533 whole entry, looked up): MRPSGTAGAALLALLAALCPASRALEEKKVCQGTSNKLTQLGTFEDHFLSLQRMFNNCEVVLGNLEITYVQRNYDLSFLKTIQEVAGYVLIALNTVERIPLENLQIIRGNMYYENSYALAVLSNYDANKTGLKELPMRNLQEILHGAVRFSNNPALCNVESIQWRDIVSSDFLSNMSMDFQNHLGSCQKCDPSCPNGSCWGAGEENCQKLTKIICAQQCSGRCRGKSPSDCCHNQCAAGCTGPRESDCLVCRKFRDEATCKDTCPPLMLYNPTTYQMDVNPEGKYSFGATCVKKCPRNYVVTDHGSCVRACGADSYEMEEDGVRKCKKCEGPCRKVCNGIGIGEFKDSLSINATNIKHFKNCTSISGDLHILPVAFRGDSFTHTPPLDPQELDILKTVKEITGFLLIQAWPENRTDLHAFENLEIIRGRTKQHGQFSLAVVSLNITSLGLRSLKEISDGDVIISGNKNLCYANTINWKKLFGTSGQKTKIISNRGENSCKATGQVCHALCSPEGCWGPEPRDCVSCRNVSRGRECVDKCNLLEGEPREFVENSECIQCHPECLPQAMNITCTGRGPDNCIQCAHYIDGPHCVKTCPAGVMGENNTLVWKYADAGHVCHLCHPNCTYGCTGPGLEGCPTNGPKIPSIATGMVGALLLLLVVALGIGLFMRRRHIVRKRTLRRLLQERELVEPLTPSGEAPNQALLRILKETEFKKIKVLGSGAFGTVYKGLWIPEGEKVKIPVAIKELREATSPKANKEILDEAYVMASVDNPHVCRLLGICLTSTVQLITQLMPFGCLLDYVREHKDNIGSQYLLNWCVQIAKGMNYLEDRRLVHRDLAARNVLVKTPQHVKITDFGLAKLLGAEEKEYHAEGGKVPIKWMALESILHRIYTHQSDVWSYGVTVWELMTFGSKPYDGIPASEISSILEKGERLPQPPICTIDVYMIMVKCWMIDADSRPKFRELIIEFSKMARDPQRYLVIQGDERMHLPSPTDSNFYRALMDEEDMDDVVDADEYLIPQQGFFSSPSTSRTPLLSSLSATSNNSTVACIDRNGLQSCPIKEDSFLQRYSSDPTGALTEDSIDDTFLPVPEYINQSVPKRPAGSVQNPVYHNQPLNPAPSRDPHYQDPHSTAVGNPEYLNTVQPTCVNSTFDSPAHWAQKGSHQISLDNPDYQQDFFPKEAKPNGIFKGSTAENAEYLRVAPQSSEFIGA
Chain of Torsin-1A-interacting protein 2 (Homo sapiens) (Q8NFQ8 whole entry, looked up): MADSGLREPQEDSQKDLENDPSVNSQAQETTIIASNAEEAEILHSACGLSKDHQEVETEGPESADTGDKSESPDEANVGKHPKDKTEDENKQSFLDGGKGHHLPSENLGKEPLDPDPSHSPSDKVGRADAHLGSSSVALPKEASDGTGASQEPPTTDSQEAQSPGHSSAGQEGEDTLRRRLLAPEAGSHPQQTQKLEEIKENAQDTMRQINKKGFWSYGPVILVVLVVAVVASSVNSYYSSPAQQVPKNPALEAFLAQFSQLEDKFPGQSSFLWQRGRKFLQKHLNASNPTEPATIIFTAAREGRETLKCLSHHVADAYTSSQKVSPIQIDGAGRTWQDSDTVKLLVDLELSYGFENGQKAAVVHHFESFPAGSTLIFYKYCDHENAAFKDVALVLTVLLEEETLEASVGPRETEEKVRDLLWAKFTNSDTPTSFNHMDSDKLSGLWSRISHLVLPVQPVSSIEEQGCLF
Chain of Neurogenic locus notch homolog protein 3 (Homo sapiens) (Q9UM47 whole entry, looked up): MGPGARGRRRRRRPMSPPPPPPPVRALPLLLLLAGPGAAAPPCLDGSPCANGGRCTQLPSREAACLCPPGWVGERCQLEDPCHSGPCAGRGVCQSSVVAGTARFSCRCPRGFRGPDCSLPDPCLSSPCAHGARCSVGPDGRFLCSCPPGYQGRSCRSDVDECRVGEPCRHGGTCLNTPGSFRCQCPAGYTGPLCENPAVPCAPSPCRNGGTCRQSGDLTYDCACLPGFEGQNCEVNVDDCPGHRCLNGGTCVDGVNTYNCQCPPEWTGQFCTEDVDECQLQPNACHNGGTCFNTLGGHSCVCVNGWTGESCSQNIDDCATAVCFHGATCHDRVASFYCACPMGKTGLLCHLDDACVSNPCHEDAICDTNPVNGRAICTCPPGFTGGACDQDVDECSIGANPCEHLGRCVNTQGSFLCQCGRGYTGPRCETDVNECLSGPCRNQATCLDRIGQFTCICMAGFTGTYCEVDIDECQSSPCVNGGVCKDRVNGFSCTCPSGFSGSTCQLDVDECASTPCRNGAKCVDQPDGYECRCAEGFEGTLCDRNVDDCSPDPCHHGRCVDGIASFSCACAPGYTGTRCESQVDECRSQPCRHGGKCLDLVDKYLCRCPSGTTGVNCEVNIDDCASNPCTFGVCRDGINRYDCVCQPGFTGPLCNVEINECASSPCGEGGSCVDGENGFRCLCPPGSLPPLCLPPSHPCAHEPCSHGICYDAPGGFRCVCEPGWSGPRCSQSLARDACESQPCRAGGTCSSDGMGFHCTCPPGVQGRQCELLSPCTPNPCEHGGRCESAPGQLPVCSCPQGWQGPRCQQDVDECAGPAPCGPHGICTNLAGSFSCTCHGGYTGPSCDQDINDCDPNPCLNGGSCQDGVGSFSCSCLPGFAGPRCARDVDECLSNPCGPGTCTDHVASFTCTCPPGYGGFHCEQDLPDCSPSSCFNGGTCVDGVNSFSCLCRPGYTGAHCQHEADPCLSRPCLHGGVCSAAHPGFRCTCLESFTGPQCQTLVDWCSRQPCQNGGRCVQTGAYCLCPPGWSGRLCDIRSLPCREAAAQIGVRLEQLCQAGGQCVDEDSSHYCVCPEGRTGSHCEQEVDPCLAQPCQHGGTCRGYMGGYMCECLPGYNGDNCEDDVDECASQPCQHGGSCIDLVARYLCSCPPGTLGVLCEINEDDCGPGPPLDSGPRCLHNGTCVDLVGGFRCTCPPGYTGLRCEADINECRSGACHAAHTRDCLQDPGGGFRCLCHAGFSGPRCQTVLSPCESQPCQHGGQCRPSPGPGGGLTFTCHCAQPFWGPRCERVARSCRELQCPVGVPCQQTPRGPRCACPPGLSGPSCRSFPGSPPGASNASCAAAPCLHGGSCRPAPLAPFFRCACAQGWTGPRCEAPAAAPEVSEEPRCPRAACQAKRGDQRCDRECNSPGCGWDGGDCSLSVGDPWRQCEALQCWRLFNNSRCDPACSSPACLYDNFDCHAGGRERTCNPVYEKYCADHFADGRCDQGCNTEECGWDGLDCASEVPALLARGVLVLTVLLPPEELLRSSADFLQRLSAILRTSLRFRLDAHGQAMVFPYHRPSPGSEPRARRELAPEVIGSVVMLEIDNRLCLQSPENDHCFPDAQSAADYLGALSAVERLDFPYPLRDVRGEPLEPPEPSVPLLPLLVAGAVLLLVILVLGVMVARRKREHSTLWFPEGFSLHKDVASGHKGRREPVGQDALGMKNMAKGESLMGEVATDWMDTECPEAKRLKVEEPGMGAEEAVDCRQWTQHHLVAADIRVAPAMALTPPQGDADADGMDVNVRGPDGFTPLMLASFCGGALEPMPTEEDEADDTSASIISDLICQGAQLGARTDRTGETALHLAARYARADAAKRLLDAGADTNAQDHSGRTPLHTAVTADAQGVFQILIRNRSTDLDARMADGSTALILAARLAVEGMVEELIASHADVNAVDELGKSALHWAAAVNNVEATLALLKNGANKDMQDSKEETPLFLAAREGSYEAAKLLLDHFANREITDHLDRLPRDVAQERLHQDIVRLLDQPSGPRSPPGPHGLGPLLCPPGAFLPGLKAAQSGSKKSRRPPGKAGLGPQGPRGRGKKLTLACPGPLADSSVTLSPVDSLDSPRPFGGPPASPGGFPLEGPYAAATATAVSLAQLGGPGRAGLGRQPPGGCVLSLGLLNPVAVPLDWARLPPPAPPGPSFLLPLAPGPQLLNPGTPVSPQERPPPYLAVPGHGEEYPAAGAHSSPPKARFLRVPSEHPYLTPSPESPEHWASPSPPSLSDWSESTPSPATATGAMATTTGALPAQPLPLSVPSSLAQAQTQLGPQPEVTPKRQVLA
Chain of Fibroblast growth factor 10 (Homo sapiens) (O15520 whole entry, looked up): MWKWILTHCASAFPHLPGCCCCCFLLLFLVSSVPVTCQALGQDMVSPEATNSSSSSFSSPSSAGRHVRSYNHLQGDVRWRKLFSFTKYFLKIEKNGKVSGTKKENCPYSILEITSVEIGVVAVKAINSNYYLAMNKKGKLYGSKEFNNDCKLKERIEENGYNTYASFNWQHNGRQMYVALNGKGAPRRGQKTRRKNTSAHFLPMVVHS
Chain of Dickkopf-related protein 1 (Homo sapiens) (O94907 whole entry, looked up): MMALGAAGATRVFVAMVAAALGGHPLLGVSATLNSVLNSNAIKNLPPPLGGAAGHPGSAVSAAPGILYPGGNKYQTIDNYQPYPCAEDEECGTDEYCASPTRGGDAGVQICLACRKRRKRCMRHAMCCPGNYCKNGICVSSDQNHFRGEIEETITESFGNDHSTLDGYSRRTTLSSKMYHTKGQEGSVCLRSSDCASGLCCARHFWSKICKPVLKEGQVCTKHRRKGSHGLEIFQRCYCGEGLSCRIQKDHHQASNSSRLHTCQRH

Row | Structure (SMILES) | composite z-score [1] | z-score [2] | z-score [3] | z-score [4] | composite z-score [5] | z-score [6] | composite z-score [7] | composite z-score [8] | composite z-score [9] | composite z-score [10] | composite z-score [11] | composite z-score [12] | composite z-score [13] | z-score [14] | composite z-score [15] | composite z-score [16] | composite z-score [17] | composite z-score [18] | composite z-score [19] | composite z-score [20]
1 | Cc1cc2c(nc1C)CCCN2CC(C)ON=C[C@@H](C)[C@H](OCc1ccccc1)C(C)C (stereo not given in full) | -1.37 | 0.481 (inactive) | 0.514 (inactive) | 1.24 (inactive) | -0.817 | 0.448 (inactive) | -0.134 | 0.41 | 0.298 | -0.068 | -0.146 | -0.14 | -0.499 | 0.332 (inactive) | -0.375 | -0.857 | 0.0333 | -0.0161 | 0.227 | 0.622
2 | C=CCN(Cc1ccccc1)C(=O)C(c1cccs1)N(C(=O)/C=C\C(=O)O)c1ccc(CCO)cc1 (stereo not given) | -0.0611 and -0.636 | -0.0499 (inactive) and -0.0798 (inactive) | -0.0594 (inactive) and 0.33 (inactive) | -0.184 (inactive) and 0.0995 (inactive) | 3.59 and 1.9 | 0.478 (inactive) and -0.0137 (inactive) | -0.0927 and -0.205 | -2.05 and -1.63 | -1.46 and -0.922 | -0.239 and -0.321 | -0.14 and -0.0434 | -0.141 and -0.17 | 0.98 and 0.85 | 0.203 (inactive) and 0.258 (inactive) | -1.22 and -2.14 | -1.23 and -1.61 | -1.96 and -1.68 | -1.91 and -1.88 | -2.15 and -2.42 | -1.76 and -3.2
3 | C=CCN(Cc1ccccc1)C(=O)C1N(c2ccc(CCO)cc2)C(=O)C2C(C(=O)O)C3C=CC21O3 (stereo not given) | -1.64 and -0.655 | 0.774 (inactive) and -0.721 (inactive) | -0.455 (inactive) and 0.116 (inactive) | 0.599 (inactive) and -1.29 (inactive) | -0.933 and -1.02 | 1.12 (inactive) and 2.04 (inactive) | 0.0395 and 0.0834 | -2.88 and -1.99 | -1.35 and -1.12 | -0.418 and -0.305 | 0.808 and 1.9 | 0.433 and -0.26 | 1.08 and 1.01 | -0.426 (inactive) and -0.139 (inactive) | -1.98 and -2.13 | -1.13 and -1 | -1.69 and -2.44 | -3.03 and -1.19 | -2.7 and -3.74 | -3.78 and -3.04
4 | Cc1ccc(S(=O)(=O)N[C@@H]2COC(=O)CC=C[C@@H](C)[C@@H]3C=C[C@H](O)[C@@H](COC(=O)CC=C[C@H]2C)O3)cc1 | 0.438 and 0.385 | -0.147 (inactive) and -0.184 (inactive) | -0.349 (inactive) and -0.549 (inactive) | -0.564 (inactive) and -0.784 (inactive) | -0.0372 and -0.0592 | 0.651 (inactive) and -0.667 (inactive) | -0.185 and -0.162 | 0.902 and 0.305 | -0.0571 and 0.584 | -0.072 and -0.112 | 0.527 and 0.241 | -0.553 and -0.331 | -1.15 and -0.466 | -0.371 (inactive) and -1.35 (inactive) | 0.606 and 0.174 | 0.126 and 0.233 | 0.884 and 0.383 | 1.08 and 0.451 | 1.13 and 0.389 | 1.03 and -0.134
